This is one part of a sample in which hits are shown more often than they occur.
HT1080 IDH1KD tx = toxicity to HT-1080 IDH1 knockdown cells (counter line); HT-1080 IDH1 knockdown viability, ATP luminescence, 48 h; Potency, µM (highest dose often 46.1 µM), for the others: at the top dose activity, negative = toxicity, usual class: cytotoxic; AID 686971; hit rate 2% among 360,000;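 also: potency is read from the fitted curve at half-maximal effect; 0% = DMSO wells and -100% = cell-free medium wells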
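Knockdown cells (IDH1KD HT-1080) received compounds 2 h after plating at 750 cells/well and were kept 48 h at 37 °C in 5% FBS RPMI. A CellTiter-Glo luminescence read gave % activity for curve fitting.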
DT40 TDP1 CPT = DT40-hTDP1 cell growth loss with CPT; hit rate 12% among 420,000; chicken DT40 Tdp1-/-;hTDP1 cells + 20 nM CPT, ATP luminescence, 48 h; Potency, µM (titrated, usually from 46.2 µM), inactives show at the highest dose activity change, negative = growth inhibition, hits mostly inhibitors; also: potency is read from the fitted curve at half-maximal effect; nearly all actives have a fitted effect of over 55% in size
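Chicken DT40 Tdp1-/- cells stably complemented with human TDP1 were seeded at 400 cells/well in medium containing 20 nM camptothecin, exposed to pin-transferred compounds, and grown at 37 °C for at least 48 hr. Viability was read as ATP luminescence.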
12-LOX inh = blocks human arachidonate 12S-lipoxygenase; purified 12hLO, xylenol orange hydroperoxide absorbance; Potency, µM (highest dose often 108 µM), for inactives: at the highest dose activity change, negative = inhibition, usual class: inhibitors; hit rate 1.1% among 580,000; AID 1671190; also: potency is read from the fitted curve at half-maximal effect
Target sequence (P18054 whole entry, looked up): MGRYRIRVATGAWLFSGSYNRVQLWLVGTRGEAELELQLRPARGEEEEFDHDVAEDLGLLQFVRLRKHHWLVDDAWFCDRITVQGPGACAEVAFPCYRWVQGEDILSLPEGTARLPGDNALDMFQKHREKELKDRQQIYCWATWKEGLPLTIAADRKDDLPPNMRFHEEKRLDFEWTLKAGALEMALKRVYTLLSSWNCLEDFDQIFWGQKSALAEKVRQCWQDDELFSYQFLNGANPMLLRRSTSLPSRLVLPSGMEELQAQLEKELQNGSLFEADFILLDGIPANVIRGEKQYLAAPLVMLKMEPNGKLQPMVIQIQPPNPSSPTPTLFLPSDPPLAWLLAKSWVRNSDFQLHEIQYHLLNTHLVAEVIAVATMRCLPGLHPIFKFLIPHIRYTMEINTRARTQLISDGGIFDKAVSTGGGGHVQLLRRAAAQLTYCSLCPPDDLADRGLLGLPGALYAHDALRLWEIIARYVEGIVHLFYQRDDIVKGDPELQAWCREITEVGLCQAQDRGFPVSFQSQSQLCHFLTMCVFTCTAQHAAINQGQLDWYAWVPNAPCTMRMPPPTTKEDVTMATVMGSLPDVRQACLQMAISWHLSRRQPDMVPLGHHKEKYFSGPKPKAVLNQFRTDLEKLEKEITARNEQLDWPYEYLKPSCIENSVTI
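Purified human 12hLO (150 nM final) in 25 mM Hepes, 0.01% Triton X-100, pH 7.0 was preincubated 15 min at room temperature with compound. Then 40 uM arachidonic acid was added, 30 min. Hydroperoxide was read by Fe-XO absorbance ratio 573/405 nm.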
IL-1B inflam inh = blocks inflammasome-driven IL-1 beta release; THP-1 LPS/ATP IL-1B secretion, AlphaLISA, 16 h; active compounds read low; activity change, % at 57.5 µM; hit rate 4.7% among 360,000; AID 743279; in the data active = activity change below about -50%; inconclusive = mostly about -30% to -49%
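THP-1 cells pretreated 1 hr with compounds (up to 57.5 uM final), then stimulated with LPS (250 ng/mL final) plus ATP (1.25 mM final); secreted IL-1B measured by AlphaLISA after 16 hr, decreased signal indicating inhibition.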
DT40 TDP1 no CPT = qHTS for Inhibitors of human tyrosyl-DNA phosphodiesterase 1 (TDP1): qHTS in cells in absence of CPT; DT40 Tdp1-/- hTDP1 cells, no CPT, ATP luminescence, 48 h; Potency, µM (top dose mostly 46.2 µM), for inactives: at the highest dose activity change, negative = growth inhibition, most hits filed as inhibitors; hit rate 15% among 420,000; AID 686978, 2013; also: potency is read from the fitted curve at half-maximal effect; nearly all actives have a fitted effect of over 55% in size
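Stably hTDP1-transfected Tdp1-null chicken DT40 cells were treated with library compounds minus camptothecin and grown for at least 48 hr at 37 °C, after which cellular ATP was quantified by luminescence.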
HT1080-NT tox = kills 2HG-producing HT-1080-NT fibrosarcoma cells. HT-1080-NT fibrosarcoma viability, CellTiter-Glo ATP luminescence, 48 h. Potency, µM (highest dose often 46.1 µM), without a hit: at the top dose activity, negative = less viability, hits mostly cytotoxic. hit rate 1.6% among 360,000. AID 686970;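 also: NT is the 2HG producing partner of a matched IDH1 knockdown line; potency is read from the fitted curve at half-maximal effect; 0% = DMSO-treated cells and -100% = media-only wells without cells; nearly all actives have a fitted effect of over 55% in size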
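Viability of the 2HG-overproducing fibrosarcoma line after 48 hours of compound exposure at 37 degrees C was determined by luminescence with CellTiter-Glo, and concentration-effect curves were then fitted and categorized.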
* hit, by the source's call; i = inactive; ? = inconclusive; / = not tested or not shown; [ ] = remark or other dose. Unless noted, calls follow the shape of the dose curve; as a rule, active = well fitted curve in the direction sought with a large enough effect; inconclusive = small, poorly fitted or top-dose-only effect, or another doubt; inactive = no such curve, though single readings can be large; an effect the other way counts as inactive or inconclusive. Unless noted, % is scaled to controls: 0 for no effect and ±100 for the full control effect.

SMILES | HT1080 IDH1KD tx | DT40 TDP1 CPT | 12-LOX inh | IL-1B inflam inh | DT40 TDP1 no CPT | HT1080-NT tox
O=C(Cn1nnc(-c2cccc(C(F)(F)F)c2)n1)c1cccc(Br)c1 | / | / | 0% | / | / | /
COC(=O)c1cc2c(c3c4cc(C)ccc4n(S(=O)(=O)c4ccc(C)cc4)c13)C(=O)N(Cc1ccc(N(C)C)cc1)C2 | / | / | -7% | / | / | /
O=C(O)COCC(=O)N1CCCN(c2ccc(C(F)(F)F)cn2)CC1 | 17% | -5% | -16% | 20 | -3% | 14%
CCN(CC)CC(O)CNc1ccnc2c(Cl)ccc(Cl)c12 (stereo not drawn) | -18% | 6% | -14% | -66* | -6% | 1%
CN(C)S(=O)(=O)c1ccc(C(=O)Nc2nnc(Cc3ccccc3)s2)cc1 | 23µM* | 6% | -9% | -1 | -1% | ?
O=C(Nc1ccn(CCCN2CCC(N3CCOCC3)CC2)c(=O)n1)OCc1ccccc1 | 1% | -16% | ? | 0 | -10% | -3%
Cc1ccc(S(=O)(=O)N2CCC(=O)N([C@H](COCc3cccc(C)c3)C(C)C)CC2)cc1 | 7% | ? | -29% | 0 | ? | 13%
O=C(NCCCN1CCOCC1)c1ccc(Cl)c([N+](=O)[O-])c1 | 13% | 7% | i | -2 | -3% | 15%
O=C(O)c1ccc2c(=O)n3c(nc2c1)/C(=C/c1cccc(O)c1)CC3 | 12% | 1% | 7.9µM* | 0 | 1% | 12%
COc1cc(/C=C(\C#N)C(=O)C(C)(C)C)ccc1OCc1ccccc1Cl | / | / | -1% | / | / | /
NC(=O)C1CCN(C2=C(Cl)C(=O)c3ccccc3C2=O)CC1 | 21µM* | 2.3µM* | -17% | -98* | 2.9µM* | ?
N#CC1=C(N)Oc2cc3ccccc3cc2C1c1cccnc1 (stereo not drawn) | 5.8µM* | 8.2µM* | 0% | -12 | 7.3µM* | 6.5µM*
COc1ccc(CN2CCCC(C(=O)c3ccc(SC)cc3)C2)cc1Cn1cccn1 (stereo not drawn) | ? | ? | 0% | -96* | ? | ?
Cc1ccc2[nH]c(O)c(N=NC(=O)CCc3ccccc3)c2c1Br | 3% | 16µM* | -4% | -88* | ? | -6%
COc1cc(NC(=O)Cn2c(=O)nc(-c3ccccc3F)c3cc(Cl)ccc32)cc(OC)c1 | / | 15µM* | ? | / | 10µM* | /
Cc1noc(-c2ccc3c(c2)OCO3)c1C(=O)NCCCOC(C)C | / | / | 32% | / | / | /
COc1ccc(NC(=O)Nc2nnc(Cc3ccc(F)cc3)s2)cc1 | ? | -21% | 0% | -14 | 26µM* | -42%
O=C(N1CCOCC1)N1CCN(c2cc(Cl)ncn2)C(=O)C1 | / | / | 9%[6.33 µM] | / | / | /
Cc1ccc(CNC(=O)CSc2nc(N3CCCCC3)nc(N3CCCCC3)n2)cc1 | ? | 21µM* | ? | 0 | 23µM* | ?
COc1ccc(CNCCC(c2ccc(OC(C)C)cc2)c2ccccc2OC)cc1 (stereo not drawn) | ? | 13µM* | ? | -97* | 12µM* | ?
N#C/C(=C\Nc1ccc2c(c1)OCCO2)c1nc(-c2ccccc2)cs1 | 11% | ? | -10% | 24 | ? | 15%
N=C1/C(=C\c2ccc(OC(=O)c3ccccc3Cl)cc2)C(=O)N=C2SC(N3CCOCC3)=NN12 | 7% | -2% | -27% | -11 | -18% | -6%
COc1ccc2oc(-c3ccc(NC(=O)c4cccc(F)c4)cc3)nc2c1 | / | / | -9% | / | / | /
CCC(CC)C(=O)N(C)c1c(C)nc2c(OCc3ccc(OC(F)F)cc3)cccn12 | -3% | 12µM* | -1% | -10 | 12µM* | -20%
CCOc1ccc(C(=O)NCCc2csc(-c3cccc(F)c3)n2)cc1OCC | / | ? | -18% | / | ? | /
SMILES | HT1080 IDH1KD tx | DT40 TDP1 CPT | 12-LOX inh | IL-1B inflam inh | DT40 TDP1 no CPT | HT1080-NT tox
COc1nccnc1NC1CCNCC1 | / | / | 28% | / | / | /
CCOc1ccc(N(C)S(=O)(=O)c2cc(-c3cc(C)no3)ccc2CC)cc1 | -20% | ? | -6% | 0 | 18µM* | -22%
C[C@H](CO)N1C[C@H](C)[C@H](CN(C)C(=O)Nc2ccc(C(F)(F)F)cc2)Oc2ncc(Br)cc2C1=O | -4% | ? | 1% | -7 | ? | -10%
CCn1c(COc2ccc(C)cc2)nnc1SCC(=O)Nc1cc(OC)ccc1OC | -13% | ? | 0% | -5 | 21µM* | 5%
CCc1ccc(N(C(=O)c2ccco2)C(C(=O)NC2CCCC2)c2ccncc2)cc1 (stereo not drawn) | -2% | -27% | -32% | -3 | ? | -18%
COc1cc2ccccc2cc1C(=O)N/N=C/c1cccnc1 | ? | 15µM* | 3% | -11 | ? | -12%
CCN(CC)S(=O)(=O)c1ccc(OC)c(NC(=O)CSCc2c(C)noc2C)c1 | -3% | ? | 2% | -23 | 23µM* | -8%
CC1(COS(N)(=O)=O)CCCCC1 | 5% | 0.46µM* | / | 74 | -19% | 10%
CCN=c1scc(-c2cccs2)n1/N=C/c1cc(OC)ccc1O | -25% | ? | -14% | -62* | 21µM* | -17%
CC1CC(OC(=O)C2CCN(S(=O)(=O)c3ccc(F)cc3)CC2)C(=O)O1 (stereo not drawn) | 3% | 9% | -1% | 21 | -26% | 2%
Cc1cccn2c(=O)c3cc(C(=O)NCCN4CCOCC4)c(=N)n(Cc4ccc(F)cc4)c3nc12 | ? | 7.3µM* | -17% | ? | 7.3µM* | -22%
Cc1ccc2c(c1)-c1cc(C)nn1C(c1ccsc1)N2 (stereo not drawn) | / | / | -22% | / | / | /
COc1ccc(C(=O)N2CCCC(c3nc(-c4ccccc4)no3)CCNC(=O)CC2)cn1 (stereo not drawn) | / | / | 7% | / | / | /
COc1ccc(C(=O)Nc2ccccc2N2CCCCC2)cc1[N+](=O)[O-] | -8% | ? | -2% | 75 | ? | -3%
Cc1ccc(-c2cc(C(=O)O)c3ccccc3n2)o1 | / | / | 11µM* | / | / | /
